Test results: PubChem BioAssay AID1851 (National Center for Advancing Translational Sciences (NCATS), 2009)
The campaign covered roughly 16,000 compounds. About 2,600 (16%) were called active. Another 20% or so got no clear call; they are omitted. Calls follow the shape of the dose curve; as a rule, active = well fitted curve in the direction sought with a large enough effect; inconclusive = small, poorly fitted or top-dose-only effect, or effect the other way; inactive = no such curve, though single readings can be large or run the other way. Not all results are given here.

target: Cytochrome P450 2D6 (Homo sapiens) (UniProt P10635); assay: Cytochrome panel assay with activity outcomes; details: recombinant CYP, pro-luciferin dealkylation, luminescence, p450-cyp2d6; series mostly up to 57.1 µM; activity, negative = inhibition: at the top concentration
% is scaled to controls: 0 for no effect and ±100 for the full control effect.

Chain of Cytochrome P450 2D6 (Homo sapiens) (P10635 whole entry, looked up): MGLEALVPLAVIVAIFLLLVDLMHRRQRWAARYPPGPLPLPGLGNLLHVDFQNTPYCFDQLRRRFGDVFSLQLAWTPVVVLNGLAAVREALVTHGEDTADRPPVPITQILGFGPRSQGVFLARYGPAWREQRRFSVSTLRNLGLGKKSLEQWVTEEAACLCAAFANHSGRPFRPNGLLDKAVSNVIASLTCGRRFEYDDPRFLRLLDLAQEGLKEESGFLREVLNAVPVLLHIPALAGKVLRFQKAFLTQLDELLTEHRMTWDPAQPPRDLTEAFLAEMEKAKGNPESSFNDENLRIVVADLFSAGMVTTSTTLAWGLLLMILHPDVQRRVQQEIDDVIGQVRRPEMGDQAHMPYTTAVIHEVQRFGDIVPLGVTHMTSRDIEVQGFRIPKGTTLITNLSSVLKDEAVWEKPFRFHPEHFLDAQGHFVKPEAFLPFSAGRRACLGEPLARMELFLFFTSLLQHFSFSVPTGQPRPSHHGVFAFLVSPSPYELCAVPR

activity, negative = inhibition, inactive:
CCCCOc1ccc(C(=O)N/C(=C\c2cccc([N+](=O)[O-])c2)C(=O)OCCC)cc1 0.716%
Cn1cc(-c2nc3cnc(Oc4cccc(Cl)c4)nc3n(CCC#N)c2=O)c2ccccc21 -4.89%
O=C(c1c[nH]c(=O)n(-c2ccccc2)c1=O)N1CCc2ccccc21 1.94%
NC[C@@H]1O[C@H](C23CC4CC(CC(C4)C2)C3)Cc2c1ccc(O)c2O -2.34%
Cn1cccc1C(=O)N1CCC2(CCN(C(=O)Nc3cccc(F)c3)CC2)CC1 -2.09%
COc1c(O[C@H]2O[C@@H](CO)[C@@H](O)[C@@H](O)[C@@H]2O)cc2c(c1OC)-c1ccc(SC)c(=O)cc1[C@H](NC(C)=O)CC2 -2.73% [at 25.6 µM]
CC(C)=CCC/C(C)=C/CO/N=C1/C[C@@H](O)[C@@H](O)[C@@H]2[C@@H]3C(=O)N(C4CCCCC4)C(=O)[C@H]3CC[C@H]12 -9.81% [at 11.4 µM]
CCN(CC)c1ccc(C(=O)OCc2cc(=O)oc3cc(O)ccc23)cc1 -15.9%
CS(=O)(=O)N1CCN(c2c(Cl)cccc2[N+](=O)[O-])CC1 -12.4%
COc1ccc(C[C@@](C)(N)C(=O)O)cc1OC 1.3% [at 25.6 µM]
Cc1cccc(/C=N\Nc2cn[nH]c(=O)c2Cl)c1 -13%
Cc1cc(C(=O)CSC(=S)SC(C)(C)C)ccc1Cl -0.319% [at 11.4 µM]
C#CCCCO/N=C1/C[C@@H](O)[C@@H](O)[C@@H]2[C@@H]3C(=O)N([C@@H](C)c4ccccc4)C(=O)[C@H]3CC[C@@H]12 -9.9% [at 11.4 µM]
Clc1ccc(CSc2ncnc3c2ncn3[C@@H]2CCCCO2)cc1 -9.38% [at 11.4 µM]
C=C(C)CN(CC#N)CC(=C)C 5.94% [at 11.4 µM]
C=C[C@]1(C)C[C@H](OC(=O)CO)[C@]2(C)C3C(=O)CC[C@]3(CC[C@H]2C)[C@H](C)[C@H]1O (some centres not stated) -10.6% [at 11.4 µM]
O=C1[C@H]2[C@H]3[C@H](O)[C@H](O)C/C(=N/OCc4ccccc4)[C@H]3CC[C@@H]2C(=O)N1C[C@@H]1CCCO1 4.75% [at 11.4 µM]
Cc1ccc(C)c(NC(=O)Cn2c([N+](=O)[O-])cnc2C)c1 -13.2%
O=C(O)c1cc2c(o1)CCC/C2=N\O 9.97%
C=C(CC1([C@@H](NP(=O)(c2ccccc2)c2ccccc2)[C@H]2C[C@@H]2CCCC)CC1)c1ccccc1 -8.16%
COC(=O)c1cc(C(=O)c2ccc(Cl)cc2Cl)cn1C 9.82%
O=C(O)C(Cl)(c1ccccc1)c1ccccc1 6.11% [at 11.4 µM]
O=c1c(-c2ccc(Cl)cc2)nc2cnc(N3CCNCC3)nc2n1Cc1cccs1 -18.9%
CCOC(=O)N1CCN(C(=O)c2ccc(Cl)c(S(=O)(=O)N3CCOCC3)c2)CC1 -1.98%
Cc1ccc(SCc2cc(=O)[nH]c(/N=C(\N)Nc3ccc(C)c(C)c3)n2)cc1 43.6%
Cc1ncsc1C(=O)N1N=C2/C(=C/c3ccccc3)CCCC2C1c1ccccc1 (configuration not stated) 3.61%
COCCn1c(=O)c(C)nc2cnc(Nc3cccc(OC)c3)nc21 -12.8%
C/C(=N\Nc1nc(N)cc(Cl)n1)c1cccc([N+](=O)[O-])c1 -9.23%
Cc1ccc(C(=O)N/C(=C/C=C/c2ccccc2)C(=O)NCc2ccco2)cc1 7.67%
CN1CCN(c2ncc3nc(-c4ccc(F)cc4)c(=O)n(C4CC4)c3n2)CC1 2.59%
Cn1cc(/C=C2/SC(=O)N(CC(=O)Nc3ccc4c(c3)OCO4)C2=O)c2ccccc21 -6.65%
O=C(NCc1cccnc1)C1COc2ccccc2O1 (configuration not stated) -9.88%
O=C(NC(=S)Nc1ccc(C(=O)N2CCOCC2)cc1)c1ccc([N+](=O)[O-])cc1 17.4%
N#C/C(=C\Nc1ccccn1)C(=O)c1ccco1 -1.48% [at 11.4 µM]
COCCNC(=O)c1cn(Cc2c(F)cccc2Cl)nn1 11.7%
CCN(CC)S(=O)(=O)c1ccc(OC)c(NC(=O)CSc2ccccc2)c1 -21.4%

AC50, active:
CCCCN1CCCC[C@H]1C(=O)Nc1c(C)cccc1C 0.501 µM
COC(=O)c1cccc(NC(=O)CCCOc2ccccc2)c1 10 µM
C[C@@H](C(=O)Nc1ccc2ccccc2c1)[C@H]1C[C@]1(C)[C@H](NC(=O)c1cnccn1)c1ccccc1 0.1 µM
COC(=O)[C@@]1(Cc2ccccc2)[C@H]2c3cc(C(=O)N4CCCC4)n(Cc4c(CO)[nH]cc(C)c4=O)c3C[C@H]2CN1C(=O)c1ccccc1 12.6 µM
CCOc1ccc(C(=O)Nc2ccccc2N2CCCC2)cc1 3.16 µM
CS(=O)(=O)Nc1cccc(-c2nc(NCc3ccccc3)c3ccccc3n2)c1 20 µM
O=C1CCC(c2ccc(-n3ccnc3)cc2)=NN1 2.51 µM
COc1ccccc1CNc1ncncc1-c1ccccc1C 10 µM
O=C1C2=C(NC(=S)NC2c2ccc(Cl)cc2)NC(c2ccc(Cl)cc2)N1c1ccc(Cl)cc1 (configuration not stated) 15.8 µM
COc1ccccc1CN(Cc1cc2cc3c(cc2[nH]c1=O)OCCO3)Cc1nnnn1Cc1ccco1 14.1 µM
COc1ccccc1CNc1ncnc2ccc(-c3ccccc3CN(C)C)cc12 2.51 µM
